This is a sample that favours compounds with a hit; in the whole collection about 4.7% have one here.
DUSP3 inh – VHR1 phosphatase inhibitors, primary screen, biochemical, absorbance, uHTS; Dual specificity protein phosphatase 3 (Homo sapiens), P51452; recombinant VHR phosphatase, pNPP absorbance; inhibition, % at 13.3 µM; 0.52% of 290,000 active; AID 1654, 2009; in the data active means inhibition above about 50%
Target sequence (P51452 whole entry, looked up): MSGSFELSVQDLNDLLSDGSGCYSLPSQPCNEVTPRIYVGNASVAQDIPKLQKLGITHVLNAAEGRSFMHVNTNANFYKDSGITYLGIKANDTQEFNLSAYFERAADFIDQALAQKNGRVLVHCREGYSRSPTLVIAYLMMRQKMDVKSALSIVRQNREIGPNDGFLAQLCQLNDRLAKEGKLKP
RecA splice inh – Mtb RecA intein splicing inhibitors, primary screen, biochemical, fluorescence, HTS; Protein RecA (Mycobacterium tuberculosis (strain ATCC 25618 / H37Rv)), P9WHJ3; cell-free RecA intein splicing; inhibition, % (concentration not given with the values); 0.75% of 290,000 active; AID 2221, 2009; in the data active means inhibition above about 30%;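 further: 0% = vehicle wells and 100% = reference inhibitor control wells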
3CLpro inhibitor – SARS-CoV 3CLpro protease inhibitors, primary screen, biochemical, quenched FRET; Replicase polyprotein 1ab (Severe acute respiratory syndrome coronavirus), P0C6X7; recombinant SARS-CoV 3CLpro, quenched FRET peptide cleavage; inhibition, % at 6 µM; 0.14% of 290,000 active; AID 1706, 2009; in the data active means inhibition above about 12%
CCHF vOTU inh-1 – CCHFV vOTU protease inhibitors, primary screen, biochemical, Pep-AMC substrate, fluorescence; Crimean-Congo hemorrhagic fever virus L polyprotein viral ovarian tumor (vOTU) protease …; inhibition, % at 11.5 µM; 0.55% of 370,000 active; further: 0% = vehicle wells with enzyme and 100% = no enzyme wells
GDH-TPI inh – GDH-TPI coupling enzyme inhibitors, primary screen, artefact control for M. tuberculosis FBA inhibitor project, biochemical, absorbance, full deck; inhibition, % at 4.8 µM; 1.2% of 360,000 active; AID 588335, 2011; GDH-TPI coupled enzyme counterscreen, NADH absorbance;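 further: 0% = DMSO wells and 100% = wells lacking the enzyme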
Mtb FBA inh – Mtb FBA enzyme inhibitors, primary screen, biochemical, fluorescence, strain H37Rv | Fructose-bisphosphate aldolase (Mycobacterium tuberculosis (strain ATCC 25618 / H37Rv)), … | purified M. tuberculosis FBA, fluorescence read-out | inhibition, % at 1 µM | 2.3% of 360,000 active | AID 588726, 2011; in the data active means inhibition above about 27%;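 further: 0% = vehicle and 100% = reference inhibitor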
Target sequence (P9WQA3 whole entry, looked up): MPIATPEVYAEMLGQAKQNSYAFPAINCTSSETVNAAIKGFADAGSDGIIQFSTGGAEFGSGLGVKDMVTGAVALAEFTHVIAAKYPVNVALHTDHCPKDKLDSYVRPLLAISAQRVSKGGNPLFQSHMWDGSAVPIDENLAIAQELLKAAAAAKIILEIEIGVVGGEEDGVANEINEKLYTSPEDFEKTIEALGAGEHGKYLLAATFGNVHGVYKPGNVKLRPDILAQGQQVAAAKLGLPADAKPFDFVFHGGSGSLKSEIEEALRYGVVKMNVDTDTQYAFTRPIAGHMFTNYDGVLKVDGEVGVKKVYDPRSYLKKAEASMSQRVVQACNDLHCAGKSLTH
CCHF vOTU inh-2 – CCHFV vOTU protease inhibitors, confirmation, biochemical, Pep-AMC substrate, fluorescence; shares compounds with CCHF vOTU inh-1; Recombinant CCHFV vOTU; inhibition, % at 11.5 µM; 17% of 1,900 active; AID 686976, 2013
* = called active by the depositor; / = no result shown. Unless noted, no stated cut-off is given here; in the data, active means inhibition above about 30%; inactive means the rest.

SMILES	DUSP3 inh	RecA splice inh	3CLpro inhibitor	CCHF vOTU inh-1	GDH-TPI inh	Mtb FBA inh	CCHF vOTU inh-2
NC(=S)N=Nc1c(O)cc(O)c2[nH]c(=O)ccc12	/	/	/	87*	37*	-4	90*
Cc1ccc(NC(=O)c2ccccc2NS(=O)(=O)c2ccc(Cl)s2)cc1S(=O)(=O)N1CCOCC1	-13	3	7	31*	8	-4	9
Cc1c(C)n(Cc2ccc(-c3ccccc3C(=O)O)cc2)c2ccc(C(=O)N[C@@H](C)c3ccc(Br)cc3)cc12	/	/	/	33*	/	/	3
CCc1nc2ccc(C(=O)NCCCN3CCCC3=O)cn2c1N(CC)C(C)=O	/	/	/	-13	10	4	/
NS(=O)(=O)c1ccc(CCNC(=O)COC(=O)Cc2c(F)cccc2Cl)cc1	16	-3	2	10	-3	-1	/
CC(C)N1CC2(CC(c3ccccc3F)=NO2)CN1C(=O)c1ccc(C(C)(C)C)cc1 (configuration not stated)	/	/	/	35*	-10	-2	-4
CCCCCCCC/C=C\CCCCCCCC(=O)NCCc1ccc(O)c(O)c1	/	/	/	30*	-10	-3	27
CCCc1nc2c3ccccc3ccn2c1CC1CCCCC1	/	/	/	17	/	9	/
CCCCn1c(NC(=O)c2ccccc2)c(C#N)c2nc3ccccc3nc21	33	/	2	121*	15	20	90*
Cc1cc(C)n2c(SCC(O)=C(C#N)c3nc4ccccc4[nH]3)nnc2n1	/	/	/	15	21	2	/
NC(c1csc(Nc2ccc(C(=O)c3ccccc3)cc2)n1)C1CCCCC1 (configuration not stated)	/	/	/	28	3	3	/
COc1ccc(C2C(C(=O)O)c3ccccc3C(=O)N2Cc2ccco2)cc1 (configuration not stated)	27	0	6	7	-1	-1	/
Cc1ccc(-n2nc3c(N4CCC(C(=O)NCc5cccc(F)c5)CC4)nnc(C)c3c2C)cc1	-20	-1	1	/	-1	2	/
CCCCCCCCN1C(=O)[C@H](CC(=O)NCc2ccccc2)C[C@@]2(C(=O)OCC)CCCC=C12	/	/	/	33*	/	/	5
COCCCN1C(=O)C(CC(=O)NCCN2CCOCC2)CC(C(=O)N2CCOCC2)=C1C (configuration not stated)	/	/	/	39*	/	/	-18
C=CCOc1ccc(CNCC2CCCO2)cc1 (configuration not stated)	-4	-1	1	-8	-4	0	/
O=C(COc1ccccc1)NCc1nnc2c3ccccc3c(-c3ccccc3)nn12	10	0	6	6	10	-2	/
Cc1ccc(C)c(N2CCN(C(=O)CCc3nc(-c4ccccc4C)no3)CC2)c1	/	/	/	36*	6	-2	4
COc1cccc(OC)c1C(=O)Nc1ccccc1N1CCCC1	-4	0	-5	29	-3	2	/
O=C(COC(=O)c1ccc([N+](=O)[O-])s1)Nc1ccccc1	-2	-7	-2	61*	14	1	75*
O=C1C=C(O)c2[nH]c(=O)ccc2C1=O	/	/	/	95*	17	1	67*
O=C1C=C(Nc2cccnc2)c2ccccc2C1=O	/	/	/	98*	10	-3	96*
COc1cccc(CN(C)C(=O)[C@H]2O[C@@H](n3cnc4c(=O)[nH]c(N)nc43)[C@H](O)[C@@H]2O)c1	/	/	/	-2	/	/	/
COc1ccc(CN2C[C@H](COCc3ccccc3)Oc3cccc(Oc4ccc(C(C)C)cc4)c3S2(=O)=O)cc1	/	/	/	-3	/	/	/
COC(=O)[C@@]12C[C@@H](CC(=O)NCCCCc3ccccc3)C(=O)N(Cc3cccc4ccccc34)C1=CCC(C)(C)C2	/	/	/	30*	/	/	9
SMILES	DUSP3 inh	RecA splice inh	3CLpro inhibitor	CCHF vOTU inh-1	GDH-TPI inh	Mtb FBA inh	CCHF vOTU inh-2
CC1(C(=O)NCc2cccc3ccccc23)CCN1Cc1ccc(OC(F)(F)F)cc1 (configuration not stated)	/	/	/	34*	8	0	17
CCC(=O)N(C)C[C@H]1Oc2cc(Br)ccc2S(=O)(=O)N([C@@H](C)CO)C[C@H]1C	/	/	/	-12	2	-3	/
O=C(CC1S/C(=N/N=C/c2ccco2)NC1=O)Nc1cccc(Cl)c1Cl (configuration not stated)	18	2	1	33*	42*	0	-7
C=CCCC(=O)N1C[C@H]2CON(C)[C@H]2C[C@H]1c1ccc(-n2ccnc2)cc1	/	/	/	8	/	1	/
CCOc1ccc(/C(O)=C2\C(=O)C(=O)N(CCN(C)C)C2c2cccc(OC)c2OC)cc1Cl (configuration not stated)	-1	2	0	30*	4	-2	-9
O=C1C=CC(=O)c2c(O)c(N3CCN(CCO)CC3)c(Cl)c(O)c21	/	/	/	102*	12	8	98*
O=C(Nc1c(-c2ccc3c(c2)OCO3)[nH][nH]c1=O)c1ccccc1	/	/	/	42*	/	5	-6
Cc1ccc(-c2n[nH]c(=S)n2/N=C/C=C/c2ccccc2[N+](=O)[O-])cc1	22	0	10	1	18	4	/
CCOc1ccc(NS(=O)(=O)c2ccc(Cl)c(N=Nc3c(O)[nH]c(=S)[nH]c3=O)c2)cc1Br	/	/	/	33*	19	-7	3
C[C@H](CO)N1C[C@H](C)[C@@H](CN(C)C(=O)NC2CCCCC2)OCc2cn(nn2)CCCC1=O	/	/	/	0	/	/	/
Cc1ccc(NC(=O)C(c2ccccc2)N2CCN(CC(=O)N3CCOCC3)CC2)cc1 (configuration not stated)	/	/	/	34*	-5	-2	-7
CC(C)(C)c1ccc(C(=O)NCc2nnc(SCC(=O)NC3CCCCC3)o2)cc1	-6	6	2	22	-9	0	/
O=C(O)c1cc(-c2cc(C(=O)O)c3ccccc3n2)nc2ccccc12	14	1	3	/	/	/	/
COc1cc(/C=C(\C(=O)O)c2ccc(S(=O)(=O)N3CCCC3)s2)ccc1OCCC(C)C	/	/	/	32*	9	1	13
FC(F)(F)c1ccccc1NC(=S)Nn1cnnc1	11	-1	0	1	12	6	/
COC1=C(Br)C(=O)c2nc(C)ccc2C1=O	/	/	/	115*	-6	-2	83*
O=C(NC(=S)Nc1ccc(S(=O)(=O)Nc2nccs2)cc1)c1ccc(F)c(F)c1	-10	-2	7	42*	9	-4	-11

Bioassay records deposited in PubChem BioAssay by several laboratories.
